Experimental data: PubChem BioAssay (EPA / NIEHS)
Records with an inconclusive call do not appear. Activity calls are given as the source filed them. Rule for the calls, unless noted: active = hit-call score of the fitted dose curve at least 0.9, where 1 is the maximum; inconclusive = response in the unintended direction; inactive = score below 0.9.

Columns and labels:
[1] = CCTE_Simmons_CellTiterGLO_HEK293T: Viability Assessment in CCTE's Assays for Thyroperoxidase (TPO) Inhibition, Simmons Lab (AID 2283665);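 for AC50: cells exposed to compound for 24 h before readout; actives reduce ATP signal below DMSO vehicle meaning cytotoxicity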
Method in brief: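 Luciferase-coupled ATP content after 24 h exposure gives viability; 8-point series from 5 nM to 87.5 uM final in 0.5% DMSO. Human HEK293T cells, 1% FBS medium, three biological replicates, dichlone positive control.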

[2] = Tanguay_ZF_120hpf_SWIM_legacy: (Legacy) Oregon State University Tanguay Lab 120 Hour Post-fertilization zebrafish Assay for Swim Bladder Malformation (AID 2283654);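 note: swim bladder malformation in each larva scored yes or no under brightfield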
Method in brief: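 Tropical 5D embryos dechorionated at 4 hpf; 1 embryo/well from 6 hpf; static, sealed, dark exposure at 28C until 120 hpf; final DMSO 0.64%; 5uM trimethyltin chloride positive control; swim bladder defect recorded yes/no; dead embryos not scored.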

[3] = CCTE_Padilla_ZF_144hpf_TERATOSCORE: (Legacy) CCTE's 144 Hour Post-fertilization zebrafish Assay Teratoscore, Padilla Lab (AID 2283679; active = hit-call score of the fitted dose curve at least 0.9, where 1 is the maximum; inactive = score below 0.9;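 for AC50: zebrafish embryos with chorions exposed by immersion from 6-8 hpf to 5 dpf with daily renewal; teratogenicity score from eye scoring of death hatching and malformations at 144 hpf; higher score means more developmental defects relative to DMSO baseline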)
Method in brief: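 Larvae scored by eye at 144 hpf for death, hatching and malformations after a day in clean Hanks'. Before that, daily-renewed exposure at 80 uM (0.4% DMSO, 26C) from roughly 6-8 hpf through 5 dpf, 4 embryos per chemical.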

[4] = STM_H9_OrnithineISnorm_perc: Stemina devTOX quickPredict H9 human embryonic stem cell (hESC)-based Assay for Ornithine (ORN) Metabolite Biomarker, Normalized (AID 2283712; active = hit-call score of the fitted dose curve at least 0.9, where 1 is the maximum; inactive = score below 0.9;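 note: ornithine released into spent medium during last day measured by mass spectrometry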)
Method in brief: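 Ornithine in spent medium from the last 24 h of a 72 h exposure, deproteinised and quantified by UPLC-HRMS against an isotope-labelled internal standard, expressed relative to 0.1% DMSO. Pluripotent H9 cells; compound refreshed every 24 h.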

[5] = Tanguay_ZF_120hpf_TRUN_legacy: (Legacy) Oregon State University Tanguay Lab 120 Hour Post-fertilization zebrafish Assay for Truncated Body (AID 2283655)
Method in brief: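 5D wild-type larvae; pronase dechorionation; static exposure 6→120 hpf, 28C; DMSO 0.64% final; 5uM trimethyltin chloride positive control. Readout: presence/absence of truncated body, analyzed relative to DMSO.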

Clc1ccc(COC(Cn2ccnc2)c2ccc(Cl)cc2Cl)cc1 (configuration not stated)
AC50 [1]: 22.4 µM (active)

O=[N+]([O-])c1ccc(O)c([N+](=O)[O-])c1
outcome [2]: inactive
AC50 [3]: 4.96 µM (active)
outcome [4]: inactive

COP(=O)(OC)O/C(=C\Cl)c1cc(Cl)c(Cl)cc1Cl
AC50 [1]: 25 µM (active)

CC1(C)CCC(Cc2ccc(Cl)cc2)C1(O)Cn1cncn1 (configuration not stated)
AC50 [1]: 89 µM (active)

CCCCCCCCSC(=O)Oc1cc(Cl)nnc1-c1ccccc1
outcome [1]: inactive

O=c1[nH]c(=O)[nH]c(=O)[nH]1
outcome [5]: inactive
outcome [3]: inactive

Cc1ccc2ccccc2c1C
AC50 [1]: 17.4 µM (active)

Cn1sc(Cl)cc1=O
outcome [2]: inactive
AC50 [3]: 14.9 µM (active)
